PubChem BioAssay (NCI)
This is part of a sample that, as a whole, favours compounds with a hit. Of some 79,000 tested, about 15% had one in any assay. Cut-off read from the data, not from the text of the source: active = growth inhibition above about 70%; inactive = the rest.

Tests used:
[1] = NCI Yeast Anticancer Drug Screen. Data for the rad50 strain (AID 155);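 note: 0% = growth of vehicle-only cultures of the same strain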; settings: S. cerevisiae rad50 strain growth inhibition; at 50.0 µM; active compounds read high
Summary of the method: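 A DNA repair-deficient yeast mutant serves as the test organism; compound-induced growth inhibition is calculated against vehicle-treated cells.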

[2] = NCI Yeast Anticancer Drug Screen. Data for the mec2-1 strain (AID 157); settings: S. cerevisiae mec2-1 strain, at 50.0 µM, active compounds read high
Summary of the method: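 Using mec2-1 yeast: add compound, measure growth, express inhibition versus vehicle-treated cultures.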

[3] = NCI Yeast Anticancer Drug Screen. Data for the sgs1 mgt1 strain (AID 161);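 note: 0% = growth of cultures given vehicle only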; settings: S. cerevisiae sgs1 mgt1 strain, at 50.0 µM, active compounds read high
Summary of the method: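 Yeast cells carrying a defined DNA-repair defect were exposed to test compounds. Growth inhibition was measured relative to vehicle-treated controls.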

[4] = NCI Yeast Anticancer Drug Screen. Data for the cln2 rad14 strain (AID 165);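 note: 0% = growth equal to vehicle treated cultures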; settings: S. cerevisiae cln2 rad14 strain, at 50.0 µM, active compounds read high
Summary of the method: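 Yeast strain cln2 rad14, bearing defects in cell cycle control and DNA repair, serves as the test system; values reflect growth inhibition compared with vehicle.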

[5] = NCI Yeast Anticancer Drug Screen. Data for the bub3 strain (AID 167); settings: S. cerevisiae bub3 mutant strain, at 50.0 µM, active compounds read high
Summary of the method: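 Inhibition values come from growth of compound-treated mutant yeast normalised to vehicle-treated controls.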

[6] = NCI Yeast Anticancer Drug Screen. Data for the mlh1 rad18 strain (AID 175); settings: S. cerevisiae mlh1 rad18 strain growth inhibition; at 50.0 µM; active compounds read high
Summary of the method: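 Steps: expose repair-defective yeast to compound; measure growth; express inhibition against vehicle-treated controls.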

Measured: growth inhibition

CCCCCC(Cl)(CC)CCCCC
inactive: [1] -23.4% | [2] -0.6% | [3] -16.6% | [4] -39.7% | [5] 1.45% | [6] -8.85%

O=C(CCl)OCCN(CCOC(=O)CCl)Cc1coc2ccccc2c1=O
inactive: [1] -4.35% | [2] -16.2% | [3] -4.85% | [4] -23.4% | [5] -1.1% | [6] -5.65%

CCOc1ccc(-c2nc(-c3oc4ccccc4c(=O)c3OC(C)=O)cs2)cc1
inactive: [1] -5.25% | [2] 1% | [3] 1.85% | [4] -2.85% | [5] -5.9% | [6] 9.4%

CC(=O)OC1CC(C(C)C)CCC1C (stereo unspecified)
inactive: [1] 18.1% | [2] 12.8% | [3] 6.3% | [4] 4.95% | [5] -8.55% | [6] 11.7%

CC(C)(O)CC(=O)/C=C\c1ccc2c(c1)OCO2
inactive: [1] 25.9% | [2] 27.9% | [3] 10.1% | [4] -11.9% | [5] -4.4% | [6] 4.35%

CN(C)CC(=O)c1c[nH]c(=O)[nH]c1=O
inactive: [1] 11.3% | [2] -49.1% | [3] -13.4% | [4] -63.2% | [5] -1.65% | [6] -8.55%

C[Si](C)(Cl)c1ccccc1
inactive: [1] -47.6% | [2] -27.4% | [3] -11.7% | [4] 17.4% | [5] -23.6% | [6] -18.4%

CCCCCCCCSCCCC(=O)O
inactive: [1] -16.9% | [2] -22.8% | [3] -10.8% | [4] -11.3% | [5] -27.7% | [6] -29.2%

COc1ccc(C2c3cc4c(cc3OC(N3CCOCC3)C2C)OCO4)cc1 (stereo unspecified)
inactive: [1] -12.4% | [2] -22.1% | [3] -20.2% | [4] -3.95% | [5] -32.9% | [6] -57.2%

COc1ccc(NC(C)=O)c(O)c1C
inactive: [1] -0.6% | [2] 2.15% | [3] -17% | [4] -25.4% | [5] -3.7% | [6] -12.7%

CC(=C\C=N\N(C)c1ccccc1)/C=C1\Cc2ccccc2C1=O
inactive: [1] -8.7% | [2] 2.2% | [3] -19.1% | [4] 14% | [5] -2.8% | [6] -9.65%

Nc1ccn(C2OC(COC(=O)C34CC5CC(CC(C5)C3)C4)C(O)C2O)c(=O)n1 (stereo unspecified)
inactive: [1] -14.5% | [2] 0.4% | [3] -35.5% | [4] -2.4% | [5] -31.2% | [6] 6.3%

Cc1occ(Br)c(=O)c1O
inactive: [1] 12.9% | [2] 12.3% | [3] 17.5% | [4] 25.8% | [5] -0.85% | [6] 15.2%

O=NN(C(=O)NCCCl)c1[nH]c(=O)ncc1Br
inactive: [1] -8.6% | [2] -13.7% | [3] -16% | [4] -25.4% | [5] -7.95% | [6] -6.7%

OCCOCC#CCOCCO
inactive: [1] 3.9% | [2] -0.25% | [3] -2.35% | [4] -7.45% | [5] -9.25% | [6] 9.3%

COc1cc(SC)c(OC)cc1C
inactive: [1] 4.15% | [2] 0.65% | [3] -12.4% | [4] -22.4% | [5] -6% | [6] 4.85%

CCOC(=O)NOC1CCCCO1 (stereo unspecified)
inactive: [1] 1.05% | [2] -6.8% | [3] -3.2% | [4] -14.6% | [5] -10.9% | [6] 4.95%

O=c1c2cccnc2[nH]c2ccc3scnc3c12
inactive: [1] -8.85% | [2] -11.3% | [3] -3.75% | [4] 22.2% | [5] -20.1% | [6] 40.7%

OC1COCOC1C(O)C1OCOCC1O (stereo unspecified)
inactive: [1] 3% | [2] 9.8% | [3] 7.85% | [4] 4.3% | [5] -6.15% | [6] 1.75%

COc1cc(C)cc(O)c1C=O
inactive: [1] 9.9% | [2] -9.95% | [3] -0.1% | [4] -17.1% | [5] -0.2% | [6] 3.45%

CCCOc1cc2c(cc1C(C)c1ccc(OC)cc1)OCO2 (stereo unspecified)
inactive: [1] 9.8% | [2] -4.35% | [3] 15.8% | [4] -1.9% | [5] -14.4% | [6] -53%
